Unmarked numbers belong to inactive results.

This test relates to Plasmodium falciparum NF54/iGP1_RE9H ulg8 stage V gametocytes. The experiment in a line: gametocyte viability (luciferase signal relative to DMSO control) (% of DMSO control); higher = less gametocytocidal activity, active = 50 or less. Particulars: exposure time: 72 h. In short, it runs like this: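 In 96-well plates holding nanolitre spots of compound (10 mM DMSO stocks), NF54/iGP1_RE9Hulg8 stage V gametocytes from day 12 were added at ~2.5% gametocytemia and 3% hematocrit in medium with 0.5% Albumax II, giving single wells at 10 µM or 1 µM. Incubation lasted 72 h at 37 °C. Each 90 µl sample then received 10 µl D-luciferin (30 mg/ml) before luminescence reading on an IVIS Lumina II, and viability was normalized to the mean of DMSO vehicle wells on the same plate.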

On to `CCOc1cc2ncc(C#N)c(Nc3ccc(F)c(Cl)c3)c2cc1NC(=O)/C=C/CN(C)C` [Pelitinib (EKB-569)], for which the gametocyte viability (concentration: 1 µM) is 85.3 and the gametocyte viability (concentration: 10 µM) is 99.8.
As to `C[C@@H](Oc1cc(-c2cnn(C3CCNCC3)c2)cnc1N)c1c(Cl)ccc(F)c1Cl`, the gametocyte viability was 88.7 (concentration: 1 µM) and 30.2 (active) (concentration: 10 µM).
For the compound `CN(C)CCCn1cc(C2=C(c3c[nH]c4ccccc34)C(=O)NC2=O)c2ccccc21`, the gametocyte viability was 92.7 (concentration: 1 µM) and 115 (concentration: 10 µM).
The matching figures for `Cc1cc(Nc2cc(N3CCN(C)CC3)nc(Sc3ccc(NC(=O)C4CC4)cc3)n2)n[nH]1` [VX-680 (MK-0457, Tozasertib)]: 97.5 and 84.3.
For the compound `Cc1ncc(-c2ccnc(Nc3ccc(S(C)(=O)=O)cc3)n2)n1C(C)C`, the gametocyte viability is 115 (concentration: 1 µM) and 119 (concentration: 10 µM).
As for `N#Cc1c(O)c2c(-c3ccc(-c4ccccc4O)cc3)csc2[nH]c1=O`, the gametocyte viability is, setting by setting: (concentration: 1 µM) 97.7; (concentration: 10 µM) 105.
As for `O=C(NOCC1CC1)c1ccc(F)c(F)c1Nc1ccc(I)cc1Cl`, the gametocyte viability (concentration: 1 µM) was 93.2 and the gametocyte viability (concentration: 10 µM) was 98.6.
On to `COC(=O)c1ccc2c(C(=Nc3ccc(N(C)C(=O)CN4CCN(C)CC4)cc3)c3ccccc3)c(O)[nH]c2c1` [BIBF1120 (Vargatef)], for which the gametocyte viability reads like this: (concentration: 1 µM) 96; (concentration: 10 µM) 108.
The matching figures for `S=C(NCc1ccc2c(c1)OCO2)N1CCN(c2ncnc3c2oc2ccccc23)CC1` [Amuvatinib (MP-470)]: 98.1 and 110.
Regarding `O=c1c(O)c(-c2ccc(O)c(O)c2)oc2cc(O)cc(O)c12` [Quercetin (Sophoretin)], the gametocyte viability was 105 (concentration: 1 µM) and 108 (concentration: 10 µM).
